# PubChem BioAssay (NCATS)
# Inconclusive results are not listed. A call without a number means that no potency is given here. Active and inactive are the calls of the source. The call rests on the fitted dose curve; in most records, active means well fitted inhibition curve with a large enough effect; inconclusive means small, poorly fitted or top-dose-only effect; inactive means flat fitted curve, though single readings scatter.
# Target: Glutathione peroxidase 1 (Homo sapiens) (UniProt P07203)
# Test: Primary qHTS Assay for Inhibitors of Recombinant Selenoprotein Glutathione Peroxidase 1 (GPX1) (AID 1845191); further: nearly all actives have a fitted effect of over 65% in size
# Details: recombinant GPX1, GR-coupled NADPH fluorescence, 15 min; series mostly up to 48.8 µM
# Procedure, shortened: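 GPX1 10 nM, GR 100 nM, GSH 1 mM, NADPH 0.5 mM, CHP 0.5 mM (final). 30-min cpd preincubation, RT. Ex340/Em450 read t=0, t=15 min.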
# Glutathione peroxidase 1 (Homo sapiens), sequence (P07203 whole entry, looked up): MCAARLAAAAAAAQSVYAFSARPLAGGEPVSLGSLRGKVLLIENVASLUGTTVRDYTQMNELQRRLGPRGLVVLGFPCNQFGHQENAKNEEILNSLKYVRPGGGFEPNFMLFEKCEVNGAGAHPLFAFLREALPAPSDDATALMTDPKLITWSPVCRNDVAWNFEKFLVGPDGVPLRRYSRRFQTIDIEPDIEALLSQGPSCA
row,SMILES,Potency
1,CCC(=O)O[C@@H]1C=C2CCC3C(CCC4(C)C3CC[C@@H]4OC(=O)CC)C2CC1 (stereo partly specified),inactive
2,O=C(Nc1ccncc1)C(=O)c1cn(Cc2ccc(Cl)cc2)c2ccccc12,inactive
3,CCN1C[C@]2(OC(=O)c3ccccc3NC(C)=O)CC[C@H](OC)[C@@]34[C@H]5CC6[C@@H](OC)C[C@](O)(C(C[C@@H]23)[C@@H]14)[C@@]5(O)[C@@H]6OC,inactive
4,O=C(O)COc1ccccc1,inactive
5,CC[N+]1(CCOC(=O)C(O)(c2ccccc2)c2ccccc2)CCCCC1,inactive
6,C1CCC(NC2CCCCC2)CC1,inactive
7,c1ccc2c(CN3CCNCC3)cccc2c1,inactive
8,COCC1(CO)C(=O)C2CCN1CC2 (stereo unspecified),inactive
9,COC(=O)c1cncn1C(C)c1ccccc1 (stereo unspecified),inactive
10,CCOC(=O)c1c(C(C#N)=CN)c2ccc(Cl)c(Cl)c2n1C,inactive
11,O=c1cccc2n1CC1CNC[C@H]2C1,inactive
12,CCCC[N+]1(C)[C@H]2CC(OC(=O)[C@H](CO)c3ccccc3)C[C@H]1[C@H]1O[C@H]12 (stereo partly specified),inactive
13,C=CCC1=C(C)C(OC(=O)C2C(C=C(C)C)C2(C)C)CC1=O (stereo unspecified),inactive
14,C[C@]12CC[C@H]3[C@@H](CCC4=CC(=O)CC[C@@]43C)[C@H]1CC[C@H]2OC(=O)CCC1CCCC1,inactive
15,C[C@](O)(COc1ccc(C#N)cc1)C(=O)Nc1ccc(C#N)c(C(F)(F)F)c1,inactive
16,O=[N+]([O-])c1ccc([As](=O)(O)O)cc1,inactive

row,SMILES,Potency
1,C#CC1(O)CCC2C3CCC4=CC(=O)CCC4(C)C3CCC21C (stereo unspecified),inactive
2,Cc1cc(O)ccc1Cl,inactive
3,CCOP(=O)(OCC)C(C)NC(=O)N(CCCl)N=O (stereo unspecified),inactive
4,CCCCCCCCCCCCCCCC[N+](C)(C)C,inactive
5,COc1ccc(C(=O)c2c(C)n(CCN3CCOCC3)c3cc(I)ccc23)cc1,inactive
6,N=c1c2c(-c3ccccc3)c(-c3ccccc3)n(Cc3ccccc3)c2ncn1C1CCC(O)CC1 (stereo unspecified),inactive
7,Clc1ccccc1C(c1ccccc1)(c1ccccc1)n1cccn1,inactive
8,C[C@]12CC[C@@H]3[C@@H](CCC4=CC(=O)CC[C@@H]43)[C@@H]1CC[C@@H]2OC(=O)CCc1ccccc1,inactive
9,CN(C)[C@@H]1C(=O)C(C(N)=O)=C(O)[C@@]2(O)C(=O)C3=C(O)c4c(O)cccc4[C@@](C)(O)[C@H]3[C@H](O)[C@@H]12,inactive
10,CC(C)(O)C(=O)Nc1ccc([N+](=O)[O-])c(C(F)(F)F)c1,inactive
11,NC(CP(=O)(O)O)C(=O)O (stereo unspecified),inactive
12,NC1=NC(=O)N2CC12 (stereo unspecified),inactive
13,CN(C)NC(=O)CCC(=O)O,inactive
14,CN[C@@H]1Cc2cccc3[nH]c(=O)n(c23)C1,inactive
15,CSCC[C@@H](NC(=O)[C@@H](Cc1ccccc1)NC(=O)CNC(=O)CNC(=O)[C@@H](N)Cc1ccc(O)cc1)C(=O)O,inactive
